Drawing on PubChem BioAssay AID1672 (Johns Hopkins Ion Channel Center, 2009), this text covers B-score for 98 compounds.

SMILES strings stand for the structures. The whole screen tested about 310,000 compounds, of which about 2,600 (0.84%) were called active.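 The calls were made as follows: active = fluorescence ratio B-score at or below minus 3 SD of library scores, with starting-brightness B-score within 2 SD (cut at about -4.2 in these data); inactive = the rest.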 The list comes from a sample in which actives are over-represented; it also holds similar structures and randomly drawn compounds.

Chain of Inward rectifier potassium channel 2 (Mus musculus) (P35561 whole entry, looked up): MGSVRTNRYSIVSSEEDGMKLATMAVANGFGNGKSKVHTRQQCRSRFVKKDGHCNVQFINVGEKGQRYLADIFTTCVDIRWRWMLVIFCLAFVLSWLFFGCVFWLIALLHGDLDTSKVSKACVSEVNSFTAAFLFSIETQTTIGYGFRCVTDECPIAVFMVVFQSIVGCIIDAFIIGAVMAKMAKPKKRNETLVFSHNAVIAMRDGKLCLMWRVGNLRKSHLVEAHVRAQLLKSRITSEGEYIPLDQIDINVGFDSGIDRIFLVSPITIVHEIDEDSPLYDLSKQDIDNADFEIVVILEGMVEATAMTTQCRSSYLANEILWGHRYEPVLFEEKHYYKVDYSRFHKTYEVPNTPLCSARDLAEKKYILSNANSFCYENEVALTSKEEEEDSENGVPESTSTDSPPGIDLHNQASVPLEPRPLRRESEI

The test has as its target Inward rectifier potassium channel 2 (Mus musculus) (UniProt P35561). Briefly: inhibitors of mouse Kir2.1 inward-rectifier potassium channel (AID 1672).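 Also: channel flux triggered by added potassium and thallium sulfate stimulus; B-score of peak minus minimum fluorescence over baseline after thallium stimulus; more negative B-score means stronger Kir2.1 block with less thallium influx.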 To be noted: HEK293-Kir2.1, FluxOR thallium flux fluorescence; at 10 µM; active compounds read low.
For `CCOc1ccccc1OCCCNCc1ccccc1`, the B-score was -3.69 (inactive).
In the case of `COc1ccc(CN2CCC(c3nc4ccc(Cl)cc4[nH]3)CC2)cc1`, the B-score is -7.29 (active).
To `COc1ccc(NC(=O)CCC(=O)N2CCN(S(=O)(=O)c3ccc(C)cc3)CC2)c(OC)c1` belongs -0.19 (inactive); to `COc1cccc(C(=O)NCCS(=O)(=O)NCC2CCCO2)c1` (stereo not drawn), 2.76 (inactive); to `CC(C)CN(C(=O)COC(=O)c1ccc2ccccc2c1)c1c(N)n(Cc2ccccc2)c(=O)[nH]c1=O`, 1.03 (inactive).
As for `COc1ccc(OCC(O)CN(C)C(=O)C(C)Oc2ccccc2)cc1` (stereo not drawn), the B-score is -0.09 (inactive).
Take `O=C(CSc1nc(=O)n2ccccc2n1)Nc1ccc2c(c1)OCCO2`: the B-score was 0.08 (inactive).
Take `O=C(Nc1ccccc1N1CCCC1)c1ccc(F)c(S(=O)(=O)N2CCOCC2)c1`: the B-score was -1.53 (inactive).
Take `O=C(Nc1ccccc1Cl)/C(Cl)=C(\Cl)S(=O)c1ccccc1` (stereo not drawn): the B-score was -14.3 (active).
To `COc1ccc(C(=O)Nc2cccc(NC(=O)c3ccc(OC)cc3OC)n2)c(OC)c1` belongs 1.64 (inactive); to `Cc1cc2oc(=O)cc(CN3CCN(Cc4ccccc4)CC3)c2cc1C`, -2.25 (inactive).
To `CC12CCC(=O)N1C(C(=O)NCCN1C(=O)S/C(=C\c3ccccc3F)C1=O)CS2` (stereo not drawn) belongs 1.85 (inactive); to `COCCCNC(=S)N(Cc1ccccc1)Cc1ccc(F)cc1`, -4.64 (active).
Take `O=C(Nc1ccc(S(=O)(=O)N2CCCCC2)cc1)C1CCN(C(=O)c2ccc(F)cc2)CC1`: the B-score was -0.97 (inactive).
As for `O=C(NC1C2CC3CC(C2)CC1C3)c1ccc(N2CCNCC2)c([N+](=O)[O-])c1` (stereo not drawn), the B-score was 0.7 (inactive).
Regarding `Cc1ccc(-c2nn(-c3ccc(F)cc3)cc2C(=O)NCC(c2cccs2)N2CCOCC2)cc1` (stereo not drawn), the B-score was 1.38 (inactive).
With `Cc1ccc2nc(SCC(=O)N3CCN(c4ccccc4)CC3)nc(=O)n2c1` the figure was -0.66 (inactive).
In the case of `CC1(C)NC(=O)N(CCOc2cccc(Oc3ccccc3)c2)C1=O`, the B-score is -4.68 (active).
With `O=C(Nc1cccc2c1CCCC2)c1ccc(F)cc1` the figure was -0.09 (inactive); with `CC(NC(=O)c1ccc(N2CCNCC2)c([N+](=O)[O-])c1)C12CC3CC(CC(C3)C1)C2` (stereo not drawn), -8.06 (active).
For the compound `C#CCNC(=O)[C@H](Cc1ccc(C(=O)c2ccccc2)cc1)NC(=O)OC(C)(C)C`, the B-score is -2.31 (inactive).
To `CCN(CC)c1ccc(NC(=O)c2ccc(=O)[nH]c2)cc1S(=O)(=O)Nc1ccc(OC)cc1` belongs 0.31 (inactive); to `CC(Oc1ccc(Br)cc1)C(=O)NCC(c1ccco1)N1CCCCC1` (stereo not drawn), -1.52 (inactive); to `CN(C)S(=O)(=O)c1cccc(-c2nn(-c3ccccc3)cc2/C=C2\SC(=S)N(CC(=O)O)C2=O)c1`, 0.81 (inactive).
In the case of `COc1cc(C(=O)OCC(=O)N(CC(C)C)C2CCS(=O)(=O)C2)ccc1OCC(C)C` (stereo not drawn), the B-score was 1.65 (inactive).
Turning to `CC(=O)N1C(C)c2ccccc2C(C)(C)CC12CCCCC2` (stereo not drawn), the B-score is -6.43 (active).
For the compound `COc1ccccc1CCNC(=O)C(=O)NCCC1CCCCN1S(=O)(=O)c1cccs1` (stereo not drawn), the B-score is -1.17 (inactive).
For the compound `Cc1ccc2nc3n(c(=O)c2c1)CCC3`, the B-score is -2.3 (inactive).
For `Cc1cc(C)c(-c2csc(NC(=O)CCCc3nc4ccccc4c(=O)[nH]3)n2)c(C)c1`, the B-score is 0.9 (inactive).
Take `COc1ccccc1C(=O)N1CC2(C)CC1CC(C)(C)C2` (stereo not drawn): the B-score is -0.99 (inactive).
`CCCCN1C(N)=NC[C@@H]1CC1CCCCC1`: the B-score is -1.04 (inactive).
Turning to `Clc1ccc(-c2cc(C3CCNCC3)[nH]n2)c(Cl)c1`, the B-score is -12.6 (active).
With `COc1ccc(C(=O)c2c3ccc([N+](=O)[O-])cc3[n+]([O-])n2CCCN)cc1` the figure was 0.68 (inactive).
On to `O=C(c1ccc(NS(=O)(=O)c2ccc3[nH]c(=O)[nH]c3c2)cc1)N1CCCCC1`, for which the B-score is -0.24 (inactive).
Consider `Cc1cc(C)c(S(=O)(=O)NCC(c2ccc3c(c2)OCO3)N2CCOCC2)c(C)c1` (stereo not drawn), for which the B-score is -1.24 (inactive).
In the case of `CCCCCCn1c(CN2CCCCC2)nc2c1c(=O)n(C)c(=O)n2C`, the B-score is -1.63 (inactive).
`COc1ccccc1N1CCN(c2nc(C)cc(=O)[nH]2)CC1`: the B-score was 0.62 (inactive).
As to `CCCCn1c(N)c(N(CCOC)C(=O)c2cccc(S(=O)(=O)N(C)c3ccccc3)c2)c(=O)[nH]c1=O`, the B-score is -1.94 (inactive).
With `O=S(=O)(ON(c1ccccc1)S(=O)(=O)c1ccccc1)c1ccccc1`, the B-score was -1.37 (inactive).
For the compound `CCOc1ccc(NC(=O)CN(C)C(=O)COc2cccc(CC)c2)cc1OCC`, the B-score was -1.11 (inactive).
For the compound `COC(=O)c1ccc(NS(=O)(=O)c2cc3c4c(c2)C(C)C(=O)N4CCC3)cc1` (stereo not drawn), the B-score was -0.99 (inactive).
With `NC(=O)c1cc(S(=O)(=O)NCCCc2ccco2)cs1` the figure was -1.45 (inactive); with `C/C=C(/C)C(=O)OC1Cc2c(ccc3ccc(=O)oc23)OC1(C)C` (stereo not drawn), -6.49 (active); with `Cc1nn(CCOc2ccccc2)c(=O)n1-c1ccccc1F`, -0.66 (inactive).
With `Cn1c(SCC(=O)c2ccccc2)ncc(C(=O)Nc2ccc(F)cc2)c1=O`, the B-score is 1.98 (inactive).
Regarding `COc1ccc(S(=O)(=O)N2CCCCC2)cc1NC(=O)c1cc([N+](=O)[O-])ccc1N1CCOCC1`, the B-score was -0.55 (inactive).
With `CC(C)(C)CC(C)(C)NCC(O)COCCOc1ccc(Br)cc1` (stereo not drawn) the figure was -6.18 (active); with `O=C(Nc1ccccc1Cl)Nn1cnnc1`, 1.92 (inactive).
Consider `CCCOc1ccc(C(=O)CCC(=O)OC(C)C(=O)Nc2ccc(NC(C)=O)cc2)cc1` (stereo not drawn), for which the B-score was 0.42 (inactive).
In the case of `CC(C)c1ccc(S(=O)(=O)N2CCN(C(=O)CN3C(=O)NC(C)(c4ccccc4)C3=O)CC2)cc1` (stereo not drawn), the B-score was -0.17 (inactive).
Regarding `Cc1csc(NC(=O)CSc2nc(=O)n(CCCN(C)C)c3c2CCC3)n1`, the B-score is 1.14 (inactive).
Turning to `N=c1n(CCc2ccccc2)c2ccccc2n1Cc1ccccc1F`, the B-score is -8.75 (active).
With `COc1ccc(F)c(-c2nc(CN3CCC(c4ccccc4)CC3)c(C)o2)c1`, the B-score was -6.63 (active).
As to `C=CCNC(=O)C1CC2c3ccccc3C1c1ccccc12` (stereo not drawn), the B-score is -2.23 (inactive).
For the compound `Clc1cccc(Cl)c1OCCOCCNCc1ccccc1`, the B-score was -7.4 (active).
Consider `COc1ccc(Cl)cc1NC(=O)CN(C)C(=O)c1cc(-c2cccs2)nn1-c1ccccc1`, for which the B-score is -0.85 (inactive).
Regarding `CC(OC(=O)C1CC(=O)N(Cc2ccccc2)C1)C(=O)Nc1ccccc1[N+](=O)[O-]` (stereo not drawn), the B-score was -1.36 (inactive).
As for `O=C(Nc1ccc(-c2cscn2)cc1)C1CCCN(Cc2ccc(CO)o2)C1` (stereo not drawn), the B-score is -0.77 (inactive).
For `CCN(CC(=O)Nc1cc(Cl)ccc1C)C(=O)Cn1c(=O)cnc2ccccc21`, the B-score was -0.02 (inactive).
Regarding `CC1=NCCN1S(=O)(=O)c1cccc([N+](=O)[O-])c1`, the B-score was 0 (inactive).
For the compound `Cc1c(NC(=O)C(C)OC(=O)c2c3c(nc4ccccc24)CCC(C)C3)c(=O)n(-c2ccccc2)n1C` (stereo not drawn), the B-score is 0.01 (inactive).
For `COc1ccc2c(c1)C(C)=CC(C)(C)N2C(=O)Nc1ccccc1`, the B-score was -0.17 (inactive).
`O=C1[C@H]2[C@@H](c3ccc(F)cc3)N3C(=O)N(c4ccc(C(F)(F)F)cc4)C(=O)[C@@]3(Cc3ccccc3)[C@H]2C(=O)N1C1CCCCC1`: the B-score was -0.87 (inactive).
Turning to `CC(=O)Nc1ccc(C(=O)NNC(=O)CCCCC(=O)NNC(=O)c2ccc(NC(C)=O)cc2)cc1`, the B-score was 0.27 (inactive).
With `CCOc1cc2ccccc2cc1C(=O)Nc1ccccn1` the figure was 1.1 (inactive).
To `Cc1ccc(-c2nn(-c3ccccc3)cc2/C=C2\SC(=S)N(CCCCCC(=O)O)C2=O)o1` belongs -6 (active); to `Cn1c(CCCOc2ccc(Cl)cc2Cl)n[nH]c1=S`, 1.02 (inactive); to `CC1CCN(C(=O)COC(=O)c2cc(S(=O)(=O)N3CCOCC3)ccc2Cl)CC1`, -1.43 (inactive).
With `COCCNC(=O)COc1ccc(N(C)S(=O)(=O)c2ccc3ccccc3c2)cc1` the figure was -5.91 (active); with `COCCCNC(=S)NC(=O)c1ccccc1`, 0 (inactive).
Take `Cc1nc2c(c(C)nn2-c2ccccc2)c(C)c1C`: the B-score is -0.74 (inactive).
As for `OCCNCc1cccc(OCc2ccccc2Cl)c1`, the B-score is -5.85 (active).
`Cc1cccc(C(=O)NCC(=O)OCC(=O)N2CC3(C)CC2CC(C)(C)C3)c1` (stereo not drawn): the B-score is 1.23 (inactive).
In the case of `CC(C)(C)NCC(O)COc1cccc2[nH]c(=O)[nH]c12` (stereo not drawn), the B-score was 1.46 (inactive).
Consider `O=C(Cc1ccccc1)NCc1ccc(F)cc1`, for which the B-score was 0.8 (inactive).
With `COc1ccccc1NC(=O)COC(=O)c1ccccc1SCC(=O)N1CCCC1` the figure was 1.77 (inactive); with `CC1=C/C(=N\OS(=O)(=O)c2ccccc2)C=CC1=O`, -8.49 (active); with `COc1cccc(CC2(CO)CCCN(Cc3nc(-c4cccs4)oc3C)C2)c1` (stereo not drawn), -0.22 (inactive).
As to `Cc1ccc(-c2nc(CSCC(=O)NC3CCN(Cc4ccccc4)CC3)c(C)o2)cc1`, the B-score is -4.77 (active).
`S=C(Nc1ccc(Br)cc1)NC1CCN(Cc2ccccc2)CC1`: the B-score was -9.22 (active).
On to `CC(Nc1nc(N2CCN(CCO)CC2)nc2ccccc12)c1ccccc1` (stereo not drawn), for which the B-score was -0.6 (inactive).
Take `COc1ccc(-c2csc3ncnc(N4CCN(S(=O)(=O)c5cccc(F)c5)CC4)c23)cc1`: the B-score is 0.02 (inactive).
Turning to `COc1ccc(S(=O)(=O)NCc2cccnc2)cc1NC(=O)c1ccc(C)cc1`, the B-score was -1.69 (inactive).
For the compound `CCCCCCCCCCCCN1[C@@H](CC(C)=O)c2cc(F)cc(F)c2S1(=O)=O`, the B-score was 1.64 (inactive).
Take `Cc1ccc(NC(=S)N(CCCN2CCCC2)Cc2cccn2Cc2ccc(Cl)cc2)cc1`: the B-score is -8.85 (active).
For `CSc1ccc(CN2C(=O)NC3(CCCCCC3)C2=O)cc1`, the B-score was 1.22 (inactive).
As for `CC(=O)Nc1ccc(Nc2c3ccccc3nc3ccccc23)cc1`, the B-score is 0.07 (inactive).
`O=C(CSc1nnc(-c2ccco2)n1Cc1ccccc1)NC(=O)NCc1ccco1`: the B-score was -1.04 (inactive).
As to `CCn1c2ccccc2c2cc(NC(=O)COC(=O)c3ccccc3Br)ccc21`, the B-score is 1.33 (inactive).
With `Cc1nnc(SCC(=O)N2CCOCC2)[nH]c1=O` the figure was -0.42 (inactive); with `COc1ccc(CCNC2=C(Cl)C(=O)N(Cc3ccccc3)C2=O)cc1OC`, -1.89 (inactive); with `COc1cccc(CN(C)C(=O)CC23CC4CC(CC(C4)C2)C3)c1OC`, 0.01 (inactive).
Take `CC(C)NC(=S)N1CCN(C(c2ccccc2)c2ccccc2)CC1`: the B-score was 0.81 (inactive).
To `COc1ccc2c(c1)C(=O)Nc1cc(Cl)ccc1N2` belongs 0.62 (inactive).
For the compound `CC1CN(C(=O)COC(=O)c2cccc(NS(=O)(=O)c3ccccc3)c2)CC(C)O1` (stereo not drawn), the B-score is -4.76 (active).
For the compound `CCCCn1c(N)c(N(CC(C)C)C(=O)c2cccc(S(=O)(=O)N3CCN(C(C)=O)CC3)c2)c(=O)[nH]c1=O`, the B-score is -1.82 (inactive).
To `CCCCOC(=O)Cn1c(=N)n(CCN(CC)CC)c2ccccc21` belongs 1.01 (inactive); to `CC1CC(=S)Nc2ccccc2N1Cc1ccccc1` (stereo not drawn), -4.8 (active).
